{"source": "PubChem BioAssay (NCI)", "note": "This is part of a sample that, as a whole, favours compounds with a hit. Of some 83,000 tested, about 20% had one in any assay.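 Activity criterion: percent growth below 10, measured after cells in 96-well plates were exposed to a single compound concentration for 48 hours.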 Values without a mark were called inactive. The source made the active and inactive calls.", "data": [{"test_system": "DU-145 prostate", "assay": "NCI-60 one-dose screen, 48 h (100 = growth as untreated, 0 = no growth, -100 = all killed)", "conditions": "10 µM unless noted", "values": [{"smiles": "Cc1nn(-c2ccccc2)c(Oc2ccc(Cl)cc2)c1/C=N\\N=c1/sc2ccccc2n1C", "growth": "108%"}, {"smiles": "CC(C)Sc1nc(NNC(N)=S)c(C#N)c(-c2ccc(F)cc2)n1", "growth": "110%"}, {"smiles": "NC(=O)c1ccc[n+](Cc2ccc(Cl)cc2Cl)c1", "growth": "111%"}, {"smiles": "CCCCCCCC/C=C\\CCCCCCCCOc1ccccc1CC(=O)NCC[N+](C)(C)C", "growth": "80.1%"}, {"smiles": "O=C1Nc2ccccc2/C1=C/c1cn(C(=O)c2ccc(Cl)cc2)c2ccccc12", "growth": "118%"}, {"smiles": "O=C1/C(=C\\c2cccnc2)SC(=S)N1CCc1ccc(O)cc1", "growth": "16.6%"}, {"smiles": "COc1ccc(C2C(c3nn[nH]n3)=C(N)Oc3c2ccc2ccccc32)cc1", "note": "(stereo not drawn)", "growth": "88%"}, {"smiles": "COc1ccc(NC(=O)CSc2nnc(-c3cc(-c4ccc(S(N)(=O)=O)cc4)nc4ccccc34)n2-c2ccccc2)cc1", "growth": "96.6%"}, {"smiles": "COc1ccc(-c2csc(C3=C(O)CN(C(C)C)C3=N)n2)cc1OC", "growth": "108%"}, {"smiles": "Cn1cc(-c2csc(-c3ccccc3)n2)c2cccnc21", "growth": "-61.4% [100 µM] (active)"}, {"smiles": "CCN1CCN(c2cc(C)nc(NCc3cc(Nc4ccnc5cc(Cl)ccc45)ccc3F)n2)CC1", "growth": "50.7%"}, {"smiles": "C#CCOc1nc(C)cc(C)c1C#N", "growth": "104%"}, {"smiles": "Cc1cc(O)c(C2=NN(c3ccc(S(N)(=O)=O)cc3)C(c3ccccc3Cl)C2)cc1Cl", "note": "(stereo not drawn)", "growth": "4.85% (active)"}, {"smiles": "N#Cc1c(-c2cccc(Cl)c2)cc(-c2cccc(Cl)c2)[nH]c1=O", "growth": "96.5%"}, {"smiles": "N=c1sc(Cc2ccc(Cl)cc2)cn1CC(=O)c1ccc(F)cc1", "growth": "78.3%"}, {"smiles": "COc1cc(CCC[P+](c2ccccc2)(c2ccccc2)c2ccccc2)cc2c1OCO2", "growth": "48.2%"}, {"smiles": "CCCCc1ccc(Nc2ccc(Nc3ccc(CCCC)cc3S(=O)(=O)O)c3c2C(=O)c2ccccc2C3=O)c(S(=O)(=O)O)c1", "growth": "107%"}, {"smiles": "COc1ccc2occ(C3=C(c4c[nH]c5ccccc45)C(=O)N(O)C3=O)c2c1", "growth": "102%"}, {"smiles": "CC1(C)OC2C(CO[Si](C)(C)C(C)(C)C)OC(n3c(I)c(C#C[Si](C)(C)C)c(=O)[nH]c3=O)C2O1", "note": "(stereo not drawn)", "growth": "107%"}, {"smiles": "Cc1ccc(S(=O)(=O)NCC[C@@H]2C[C@H]2c2cc3ccccc3s2)cc1", "growth": "101%"}, {"smiles": "NC[C@H](O)c1ccc(O)c(O)c1", "growth": "106%"}, {"smiles": "C=C(C)[C@@H]1CC[C@]2(C(=O)NC3CCCCC3)CC[C@]3(C)[C@H](CC[C@@H]4[C@@]5(C)CCC(=O)C(C)(C)[C@@H]5CC[C@]43C)[C@@H]12", "growth": "104%"}, {"smiles": "N=C1CCC(=N)c2c1c(O)c1ccccc1c2O", "growth": "106%"}, {"smiles": "COC(=O)[C@]12CC[C@@H](C)[C@H](C)[C@@H]1C1=CC[C@@H]3[C@@]4(C)C(C=O)=C[C@@](C)(COC(C)=O)[C@@H]4C(=O)C[C@@]3(C)[C@]1(C)CC2", "growth": "42.6%"}, {"smiles": "COc1cc(/C=N/Nc2ncc(-c3cc4cc5c(cc4o3)OCO5)s2)cc(OC)c1OC", "growth": "48%"}, {"smiles": "OC(c1cccc(-n2ccc(C(F)(F)F)n2)c1)c1cnccc1NC1CCCCCC1", "note": "(stereo not drawn)", "growth": "2.76% (active)"}, {"smiles": "COc1ccc(-c2[nH]c(=S)n(C(CC3(C)NCC(=O)N3n3c(-c4ccccc4)cc(C)nc3=S)c3ccc(OC)cc3)c(=O)c2Br)cc1", "note": "(stereo not drawn)", "growth": "66.6%"}, {"smiles": "Cc1ccc(Cl)c(NS(=O)(=O)c2ccc(-c3cnc(C4CC4)o3)cc2)c1", "growth": "21.6%"}, {"smiles": "O=C(NC(Cc1nnc2n(Cc3ccccc3)c(=O)c3c4c(sc3n12)CCCC4)c1ccc(Cl)cc1)c1ccccc1", "note": "(stereo not drawn)", "growth": "96.7%"}, {"smiles": "Cc1c(O)cc(-c2cnc(N/N=C\\c3ccc(Cl)cc3)s2)c(O)c1C", "growth": "100%"}, {"smiles": "CCN(CC)CCn1nc2c3c(cccc3c1=O)-c1ccccc1-2", "growth": "20.9%"}, {"smiles": "Fc1c[c-]c(-c2ccccn2)c(F)c1.[CH3-].[Pt+2].c1ccc(P(C[PH+](c2ccccc2)c2ccccc2)c2ccccc2)cc1", "growth": "5.54% (active)"}, {"smiles": "CCN1C(=O)N(CC)C2Nn3c(s/c(=C\\c4cccc([N+](=O)[O-])c4)c3=O)=NC21", "note": "(stereo not drawn)", "growth": "30.5%"}, {"smiles": "N#C/C(=C/C=C/c1cccc(Cl)c1)S(=O)c1ccccc1", "note": "(stereo not drawn)", "growth": "-92.6% (active)"}, {"smiles": "Oc1c(CN2CCCC2)cc(COCc2ccc(Br)cc2)c2cccnc12", "growth": "22.7%"}, {"smiles": "O=C(CCCCCCN1CC(=O)N2[C@@H](c3ccccc3Cl)c3[nH]c4ccccc4c3C[C@H]2C1=O)NO", "growth": "77.2%"}, {"smiles": "COc1ccc(C2CC(c3cccc(OC)c3)=NN2C(=O)c2cc(OC)c(OC)c(OC)c2)cc1", "note": "(stereo not drawn)", "growth": "-24.7% (active)"}, {"smiles": "CCc1c2c(nc3ccc(OC(=O)OCc4ccc(B5OC(C)(C)C(C)(C)O5)cc4)cc13)-c1cc3c(c(=O)n1C2)COC(=O)[C@]3(O)CC", "growth": "4.84% (active)"}]}]}
